About 83,000 compounds went through this panel and 20% of them were active in at least one assay; those are over-represented in the sample as a whole.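 How to read the values: 0–100, growth inhibition (40 = 60% inhibited); 0, no net growth; -100 to 0, cell death (-40 = 40% of starting cells died; -100 = all dead).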 Values without a mark were called inactive. Active and inactive are the calls of the source. Rule for the calls: active = growth percent below 10; inactive = the rest.
Test system: MDA-MB-468 breast
Test: NCI-60 one-dose screen, 48 h (100 = growth as untreated, 0 = no growth, -100 = all killed)
Details: 10 µM unless noted

Compared with `CCCC(OC(C)=O)c1ccc2c(c1)OCO2` (stereo not given), `CCNCc1ccccc1` is lower in growth: 103% for the first, 98.6% for the second.

First: Nc1nc(N)c(N=Nc2ccc(C(=O)O)cc2)c(N)n1
Second: COc1ccc(-c2nc(N)n(C(=S)Nc3ccccc3)n2)cc1
The growth of the first is higher: 114% for the first, 102% for the second.

Going from `COC1=C(C)C(=O)c2c(c(CCCl)c3n2CCC3O)C1=O` (stereo not given) to `COc1ccc(N2CCN(C(=O)c3sc4nc(C)c(Br)c(C)c4c3N)CC2)cc1`, the growth rises from 91.5% to 109%.

Going from `NC(=O)NC(=O)/C=C/C(=O)OCCCl` to `CCCCC1=C(P(=O)(O)O)N[C@H](C(=O)O)CS1`, the growth rises from 88.5% to 89.1%.

Going from `C/C=C/C/C=C/[C@H](C)C[C@H](O)[C@@H]1C[C@@H]2O[C@H]2/C=C/[C@@H]2OC(C)(C)O[C@H]2/C=C/C[C@H](C)CC(=O)O1` to `NC1N=C(SCC(=O)N2CCN(c3cc4c(cc3F)c(=O)c(C(=O)O)cn4C3CC3)CC2)NC(=O)/C1=C/c1ccc(Cl)cc1` (stereo not given), the growth rises from 59.8% to 111%.

Compared with `Cc1ccc(N)cc1F`, `Nc1ccc2c(c1)C1(CCC2)NC(=O)NC1=O` (stereo not given) is lower in growth: 100% for the first, 97.4% for the second.

Compared with `CC/C(=C(/c1ccc(Cl)cc1)c1ccc(OCCN(CC)CC)cc1)c1ccc(OC)cc1`, `COc1ccc(-c2ccc3c4c(cccc24)C(=O)N(N2C(=O)c4cccc5cccc(c45)C2=O)C3=O)cc1` is higher in growth: 38% for the first, 96.5% for the second.

Compared with `N#CC(=C1C=CC(=NO)C=C1)c1ccccc1`, `COc1ccccc1/C=C(/C(=O)c1ccccc1)c1ccccc1` is higher in growth: 13.8% for the first, 101% for the second.

Going from `COc1cc(-c2nc(SCCC(C)C)nc(Nc3ccccc3Cl)c2C#N)cc(OC)c1OC` to `COc1ccc(/C=C\c2cc(OC)c(OC)c(OC)c2)cc1OC(=O)c1cccc(Cn2cc(CCOC(=O)[C@H](N)Cc3cn(C)c4ccccc34)nn2)c1`, the growth falls from 108% to 13.9%.

Compared with `COc1ccccc1N1CCN(C(=O)c2ccc3nc(NC(=O)c4ccc(NCCc5ccccc5)c([N+](=O)[O-])c4)sc3c2)CC1`, `Cc1c(C(N)=O)sc2c1c(=O)n(Cc1ccccc1)c1nnc(Nc3ccccc3)n21` is higher in growth: 99.1% for the first, 108% for the second.

Going from `O=S1SC(c2ccccc2)=NN1c1cc(F)cc(F)c1` (stereo not given) to `O=C1Nc2ccc(Br)cc2C12Oc1ccccc1C1CC(c3ccc(F)cc3)=NN12` (stereo not given), the growth rises from 44.4% to 82.1%.

Compared with `Cc1ccc2c(Cn3cc(CSc4nc5ccccc5o4)nn3)cc(=O)oc2c1`, `CN1C(=O)C(C2=NNC(c3ccccc3C(=O)O)C2)C(=O)N(C)C1=O` (stereo not given) is lower in growth: 113% for the first, 96.4% for the second.

Going from `CC(C)(C)c1cc(O)c(C(C)(C)C)cc1O` to `O=C(Nc1cccc(Cl)c1)Oc1c(Br)c(Br)c(Br)c(Br)c1Br`, the growth rises from 66.2% to 94.1%.

Compared with `CC1CCC(C)N(C)C1` (stereo not given), `O=C(CN1CCN(c2cc3c(cc2F)c(=O)c(C(=O)O)cn3C2CC2)CC1)Nc1cc(=O)[nH]c(=O)[nH]1` is lower in growth: 105% for the first, 89.7% for the second.

With `CSC(=S)N/N=C(\C)c1ccccn1` the growth was -19.5% (active).
In the case of `COc1cnc2c(c1)C(=O)c1c-2n(CCCNCC2CC2)c(=O)c2cc(F)ccc12`, the growth is reported as -38.4% (active).
For `O=C1NC(=O)[C@@H](c2cn3c4c(cccc24)CCC3)[C@@H]1c1c[nH]c2ccccc12`, the growth was -0.826% (active).
`CC1(C)CC[C@]2(C(=O)O)CC[C@]3(C)C(=CC[C@@H]4[C@@]5(C)CC[C@H](NOCCCN)C(C)(C)[C@@H]5CC[C@]43C)[C@@H]2C1` was tested, and the growth was -45.6% (active).
`Cc1cc(N2CCSCC2)nc(NC2CCCC(Nc3ccnc4cc(Cl)ccc34)C2)n1` (stereo not given) was tested, and the growth was -43.7% (active).
For `Cn1cc(-c2nc(-c3c[nH]c4c(Cl)nccc34)cs2)c2ccccc21`, the growth was 8.74% (active).
With `O=C(CCn1cc[n+](CC(=O)c2ccc(-c3ccccc3)cc2)c1)Nc1cccc2cccnc12` the growth was -16.8% (active).
With `CS(=O)(=O)Nc1cccc(-c2ccc3ncnc(Nc4cncc(Cl)c4)c3c2)c1` the growth was -39.5% (active).
In the case of `COc1cc(-c2csc(NC(=O)Nc3cc(C(F)(F)F)cc(C(F)(F)F)c3)n2)cc(OC)c1OC`, the growth is reported as 4.77% (active).
`CN1CCN(Cc2ccc(NC(=O)c3cncc(C#Cc4cnc(N)c5cnccc45)c3)cc2C(F)(F)F)CC1` was tested, and the growth was 6.98% (active).
In the case of `C#CCOc1cccc(Nc2ncnc3c2ncn3C2CCN(C(=O)CCl)C2)c1` (stereo not given), the growth is reported as -65.7% (active).

For `Cn1cc(-c2ccc3nc(-c4ccc(CC(=O)Nc5cc(C(C)(C)C)no5)cc4)cnc3c2)cn1`, the growth was 14.8% [30 µM].
